From PubChem BioAssay
Calls of active or inactive are those of the source.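 How the source made its calls: active means at least 20% inhibition of 6-phosphogluconate dehydrogenase activity; inactive means the rest.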

Target: 6-phosphogluconate dehydrogenase, decarboxylating (Homo sapiens) (UniProt P52209)
Assay: inhibition of human phosphogluconate dehydrogenase – biochemical, recombinant enzyme, NADPH absorbance, primary screen (AID 1159550)
Details: recombinant 6PGD, NADPH absorbance 341 nm; at 10 µM; hits give high values

6-phosphogluconate dehydrogenase, decarboxylating (Homo sapiens), sequence (P52209 whole entry, looked up): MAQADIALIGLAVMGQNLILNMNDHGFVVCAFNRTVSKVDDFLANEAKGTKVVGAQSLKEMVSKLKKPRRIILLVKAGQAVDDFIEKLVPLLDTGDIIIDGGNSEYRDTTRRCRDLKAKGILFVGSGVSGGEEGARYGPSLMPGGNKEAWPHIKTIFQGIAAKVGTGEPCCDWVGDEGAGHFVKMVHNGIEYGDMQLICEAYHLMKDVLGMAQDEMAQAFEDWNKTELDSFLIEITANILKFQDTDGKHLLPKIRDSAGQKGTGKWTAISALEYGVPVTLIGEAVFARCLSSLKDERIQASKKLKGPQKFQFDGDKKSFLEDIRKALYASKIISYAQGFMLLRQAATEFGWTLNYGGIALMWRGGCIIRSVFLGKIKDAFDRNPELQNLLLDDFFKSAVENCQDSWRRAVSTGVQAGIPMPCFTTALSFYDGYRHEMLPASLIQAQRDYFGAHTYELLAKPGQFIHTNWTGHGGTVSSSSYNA

inhibition, inactive:
COC(=O)[C@]1(C)CC[C@]2(C)CC[C@]3(C)C4=CCc5c(cc(OC(C)=O)c(OC(C)=O)c5C)[C@]4(C)CC[C@@]3(C)[C@@H]2C1 10.1%
CC(=O)O[C@@H]1CC2C(C)(C)C(=O)CC[C@]2(C)C2CC[C@]3(C)C(=CC(=O)O[C@H]3c3ccoc3)[C@@]21C (some centres undefined) 14.2%
Nc1ncnc2c1ncn2C1CC(O)C(CO)O1 (centres undefined) 2.59%
CCN1CC2CCC(OC)C34C2C(O)C2(OCOC25CC(OC)C2CC3(O)C5C2OC)C14 (centres undefined) 4.26%
CN1c2ccccc2C(=O)N2CCc3c([nH]c4ccc(O)cc34)[C@H]21 3.55%
CC(=O)O[C@H]1CC2C(C)(C)[C@H](OC(C)=O)C=C[C@@]2(C)C2CC[C@@]3(C)C(=CC(=O)O[C@@H]3c3ccoc3)[C@]21C (some centres undefined) 0.19%
COc1ccc(-c2coc3cc(O)c(OC)cc3c2=O)cc1 10.5%
CC(=O)O[C@H]1CCC2(C)C(=CCC3C2CCC2(C)C3CC3OC4(CCC(C)CO4)C(C)C32)C1 (some centres undefined) -0.838%
NC1(C(=O)O)CCC1 2.05%
